Measured values taken from PubChem BioAssay (NCI).
About 83,000 compounds went through this panel and 20% of them were active in at least one assay; those are over-represented in the sample as a whole.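 Cell lines were cultured in 96-well plates, exposed to a single compound concentration, and assessed for percent growth 48 hours later.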 Values without a mark were called inactive. Activity calls are given as the source filed them. The calls were made as follows: active = growth percent below 10; inactive = the rest.

Assays:
Experiment in all cases: NCI-60 one-dose screen, 48 h (100 = growth as untreated, 0 = no growth, -100 = all killed)
DU-145 prostate = conditions: 10 µM unless noted
MALME-3M melanoma = conditions: 10 µM unless noted
RXF 393 renal = conditions: 10 µM unless noted
SF-295 CNS = conditions: 10 µM unless noted
UACC-257 melanoma = conditions: 10 µM unless noted
M14 melanoma = conditions: 10 µM unless noted
SK-MEL-5 melanoma = conditions: 10 µM unless noted
UACC-62 melanoma = conditions: 10 µM unless noted
SK-MEL-2 melanoma = conditions: 10 µM unless noted
A498 renal = conditions: 10 µM unless noted
HL-60(TB) leukemia = conditions: 10 µM unless noted
CCRF-CEM leukemia = conditions: 10 µM unless noted
SR leukemia = conditions: 10 µM
OVCAR-4 ovarian = conditions: 10 µM unless noted
IGROV1 ovarian = conditions: 10 µM
OVCAR-3 ovarian = conditions: 10 µM unless noted
BT-549 breast = conditions: 10 µM
HCC-2998 colon = conditions: 10 µM unless noted
LOX IMVI melanoma = conditions: 10 µM unless noted
K-562 leukemia = conditions: 10 µM unless noted

SMILES	growth (DU-145 prostate)	growth (MALME-3M melanoma)	growth (RXF 393 renal)	growth (SF-295 CNS)	growth (UACC-257 melanoma)	growth (M14 melanoma)	growth (SK-MEL-5 melanoma)	growth (UACC-62 melanoma)	growth (SK-MEL-2 melanoma)	growth (A498 renal)	growth (HL-60(TB) leukemia)	growth (CCRF-CEM leukemia)	growth (SR leukemia)	growth (OVCAR-4 ovarian)	growth (IGROV1 ovarian)	growth (OVCAR-3 ovarian)	growth (BT-549 breast)	growth (HCC-2998 colon)	growth (LOX IMVI melanoma)	growth (K-562 leukemia)
CC(C)[C@]12O[C@H]1[C@@H]1O[C@]13[C@]1(O[C@H]1C[C@H]1C4=C(CC[C@@]13C)C(=O)OC4)[C@@H]2OC(=O)OC(C)(C)C	8.08% (active)	-35.6% (active)	-52.2% (active)	-28.7% (active)	-7.48% (active)	-75.7% (active)	-2.1% (active)	-51.4% (active)	-55.3% (active)	-36.6% (active)	-15.7% (active)	13.4%	3.66% (active)	29.3%	-5.58% (active)	5.42% (active)	-12.2% (active)	-38% (active)	–	–
C[C@@H]1O[C@@H](O[C@H]2CC[C@@]3(C)[C@H](CCC4[C@@H]3C(O)C[C@]3(C)[C@@H](c5ccc(=O)oc5)CC[C@]43O)C2)[C@H](O)[C@H](O)[C@H]1O (some centres not stated)	-70.1% (active)	-45.9% (active)	-52.3% (active)	-71.5% (active)	-99.7% (active)	-70.7% (active)	-99.6% (active)	-89.6% (active)	-81% (active)	-27.9% (active)	–	–	–	-92.9% (active)	-62.9% (active)	-46.7% (active)	-89.9% (active)	-73.6% (active)	-55.8% (active)	–
O=S(=O)(Cl)c1ccccc1 (tested in a mixture with another compound)	109%	92.2%	99.1%	–	97.1%	102%	99.2%	106%	–	85%	–	114%	104%	106%	109%	106%	99.5%	100%	98.8%	–
CCC(CO)NC1CCCCC1 (configuration not stated)	91.1%	86.1%	45%	113%	89.9%	84.6%	93.4%	91.9%	81.2%	71.6%	60.9%	–	1.74% (active)	89%	53.9%	100%	108%	86.4%	27.9%	16.6%
CN1CC2CCC(C1)C2=O	115%	79.2%	119%	–	102%	98.2%	101%	110%	95.5%	110%	96.3%	94.4%	82.7%	103%	93.8%	106%	88.8%	114%	98.1%	93.1%
CC1COC(=O)C1 (configuration not stated)	104%	98.2%	103%	99.8%	104%	102%	99.6%	–	99.3%	89.2%	105%	95.4%	–	109%	103%	–	102%	98.6%	100%	–
[N-]=[N+]=NC(C(=O)O)c1ccccc1 (configuration not stated)	116%	106%	140%	102%	98.3%	–	116%	117%	99.5%	101%	89.4%	–	83.9%	–	98%	118%	114%	96.9%	100%	94.3%
[Br][Pb]([c]1ccccc1)([c]1ccccc1)[c]1ccccc1	-97.5% (active)	–	-83.2% (active)	–	-99% (active)	-100% (active)	-100% (active)	-92.2% (active)	-96.6% (active)	-100% (active)	-39.9% (active)	-21.5% (active)	-37.8% (active)	-100% (active)	-50.9% (active)	-99% (active)	–	-94.6% (active)	-100% (active)	-46.7% (active)
CCOc1cc(C=C(C#N)C#N)cc(Br)c1O	103%	106%	121%	110%	107%	98%	105%	105%	102%	96.4%	–	102%	93.4%	103%	109%	98.8%	99.1%	99.4%	97.1%	75.2%
